Results filed as inconclusive are left out. Unmarked numbers belong to inactive results. Active and inactive are the calls of the source. The call rests on the fitted dose curve; in most records, active means well fitted curve in the direction sought with a large enough effect; inconclusive means small, poorly fitted or top-dose-only effect, or another doubt; inactive means no such curve, though single readings can be large; an effect the other way counts as inactive or inconclusive.

Experiment [1] deals with Rap guanine nucleotide exchange factor 3 (Homo sapiens) (UniProt O95398). Briefly: Confirmatory qHTS for antagonist of cAMP-regulated guanine nucleotide exchange factor 3 (EPAC1) (AID 1645880). Further: nearly all actives have a fitted effect of over 55% in size. Further: potency means the concentration at half of the fitted maximal effect. A digest of the protocol:
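Released BODIPY-GDP fluoresces less than Rap1-bound BODIPY-GDP; the signal is followed at 480/540 nm at 5-min intervals over 30 min, after 5 min at room temperature. Reactions contain 100 nM EPAC1, 250 nM RAP1B-BODIPY-GDP and 50 uM GDP; results are normalized to ATA and DMSO.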

The target is the same in experiment [2]. In words: Confirmatory qHTS for agonist of cAMP-regulated guanine nucleotide exchange factor 3 (EPAC1) (AID 1645881).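 Further: EPAC1 catalysed release of BODIPY-GDP from Rap1B seen as fluorescence loss; 100% = effect of cAMP agonist control; nearly all actives have a fitted effect of over 75% in size.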
Experiment [3] addresses Rap guanine nucleotide exchange factor 4 (Homo sapiens) (UniProt Q8WZA2). Briefly: Confirmatory qHTS for agonist of cAMP-regulated guanine nucleotide exchange factor 4 (EPAC2) (AID 1645884).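 Further: nucleotide exchange releases bodipy-GDP from Rap1 and this lowers its fluorescence; on the % scale 0 is the no-effect control and ±100 the full control effect; nearly all actives have a fitted effect of over 65% in size.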
For experiment [4] the target is unchanged. Briefly: Confirmatory qHTS for antagonist of cAMP-regulated guanine nucleotide exchange factor 4 (EPAC2) (AID 1645885). Further: nearly all actives have a fitted effect of over 25% in size. Further: potency means the concentration at half of the fitted maximal effect. On activity change, negative = inhibition: on the % scale 0 is the no-effect control and ±100 the full control effect.
Experiment [5] has as its target Rap guanine nucleotide exchange factor 3 (Homo sapiens) (UniProt O95398). In words: Counterscreen qHTS for antagonist of cAMP-regulated guanine nucleotide exchange factor 3 (EPAC1) (AID 1645888). Further: % of control where 0% means no effect. In short, it runs like this:
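Rap1B-BODIPY-GDP 250 nM + GDP 50 uM; cpds 7-pt, final 9.74 nM–152 uM (activator mode) or from 7.32 nM upwards (inhibitor mode); RT; FI 480/540 nm at 5 and 30 min, then ± cAMP, reread.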

Sequence of Rap guanine nucleotide exchange factor 3 (Homo sapiens) (O95398 whole entry, looked up): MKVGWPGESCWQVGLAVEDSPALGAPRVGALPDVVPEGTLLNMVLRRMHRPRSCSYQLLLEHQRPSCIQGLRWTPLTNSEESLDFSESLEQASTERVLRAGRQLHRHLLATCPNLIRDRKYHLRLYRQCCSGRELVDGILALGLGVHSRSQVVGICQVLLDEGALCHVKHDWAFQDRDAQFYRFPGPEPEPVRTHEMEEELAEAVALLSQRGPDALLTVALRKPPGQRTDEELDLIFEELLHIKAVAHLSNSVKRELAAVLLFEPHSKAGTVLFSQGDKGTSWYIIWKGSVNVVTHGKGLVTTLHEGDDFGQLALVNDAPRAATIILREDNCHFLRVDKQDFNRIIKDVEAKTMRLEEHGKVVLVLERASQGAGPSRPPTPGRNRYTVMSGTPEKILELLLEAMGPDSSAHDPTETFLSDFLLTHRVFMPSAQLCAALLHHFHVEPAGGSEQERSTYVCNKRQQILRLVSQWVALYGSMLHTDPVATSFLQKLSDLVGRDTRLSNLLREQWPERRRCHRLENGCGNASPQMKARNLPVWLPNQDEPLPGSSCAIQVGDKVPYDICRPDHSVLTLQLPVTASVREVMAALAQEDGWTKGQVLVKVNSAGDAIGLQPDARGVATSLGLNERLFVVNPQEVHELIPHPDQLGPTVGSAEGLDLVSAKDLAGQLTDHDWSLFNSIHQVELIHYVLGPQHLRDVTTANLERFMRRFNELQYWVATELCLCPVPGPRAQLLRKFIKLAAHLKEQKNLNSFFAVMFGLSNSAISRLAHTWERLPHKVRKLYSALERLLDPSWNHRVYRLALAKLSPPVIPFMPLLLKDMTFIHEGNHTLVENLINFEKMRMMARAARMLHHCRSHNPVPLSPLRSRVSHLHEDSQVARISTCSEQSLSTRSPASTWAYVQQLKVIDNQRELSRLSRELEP
Sequence of Rap guanine nucleotide exchange factor 4 (Homo sapiens) (Q8WZA2 whole entry, looked up): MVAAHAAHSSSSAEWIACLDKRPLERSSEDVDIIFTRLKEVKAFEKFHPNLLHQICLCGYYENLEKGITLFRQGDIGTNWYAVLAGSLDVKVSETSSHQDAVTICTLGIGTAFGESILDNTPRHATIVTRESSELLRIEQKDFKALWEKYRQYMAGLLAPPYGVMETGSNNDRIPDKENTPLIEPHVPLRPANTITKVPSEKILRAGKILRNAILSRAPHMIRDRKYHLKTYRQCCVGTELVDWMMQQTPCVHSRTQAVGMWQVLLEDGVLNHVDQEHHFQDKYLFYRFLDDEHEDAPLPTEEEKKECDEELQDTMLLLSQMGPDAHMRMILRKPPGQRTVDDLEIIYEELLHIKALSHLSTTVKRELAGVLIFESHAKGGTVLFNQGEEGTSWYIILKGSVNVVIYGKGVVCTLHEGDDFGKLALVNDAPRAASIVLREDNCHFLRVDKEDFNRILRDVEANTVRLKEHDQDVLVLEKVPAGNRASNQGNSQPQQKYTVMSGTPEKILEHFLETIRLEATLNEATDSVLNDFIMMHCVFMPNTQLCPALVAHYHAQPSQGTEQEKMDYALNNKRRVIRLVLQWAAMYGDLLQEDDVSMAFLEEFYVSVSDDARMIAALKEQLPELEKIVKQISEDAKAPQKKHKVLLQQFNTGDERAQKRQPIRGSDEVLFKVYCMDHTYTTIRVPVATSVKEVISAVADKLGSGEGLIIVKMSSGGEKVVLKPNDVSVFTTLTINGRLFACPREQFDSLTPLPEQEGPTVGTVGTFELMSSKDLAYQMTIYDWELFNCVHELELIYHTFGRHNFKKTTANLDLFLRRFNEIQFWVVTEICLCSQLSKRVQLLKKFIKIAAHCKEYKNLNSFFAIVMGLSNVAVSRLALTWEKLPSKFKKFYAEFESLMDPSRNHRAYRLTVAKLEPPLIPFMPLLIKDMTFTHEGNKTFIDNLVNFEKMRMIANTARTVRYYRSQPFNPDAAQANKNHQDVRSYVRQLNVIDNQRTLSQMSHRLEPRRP

Regarding `O=C1NN(c2ccccc2)C(=O)/C1=C\c1coc2ccc(O)cc2c1=O`, the Potency in experiment [1] was 21.3 µM (active). Further, the Potency entry in experiment [2], in experiment [3], in experiment [4] and in experiment [5] was “inactive” each time.

Consider `COc1ccc(C2NC(=O)N(C)C3=C2C(=O)N(c2cccc(Cl)c2)C3)cc1` (stereo not given), for which the Potency result in experiment [1], in experiment [2], in experiment [3], in experiment [4] and in experiment [5] was “inactive” in each case.

Take `C#CCOCCOCCOCCNc1nc(N2CCN(C(=O)[C@H](Cc3cc4ccccc4[nH]3)n3cc([C@@H](N)Cc4ccc(O)cc4)nn3)CC2)nc(N2CCN(C(=O)[C@H](Cc3cc4ccccc4[nH]3)n3cc([C@@H](N)CC(C)C)nn3)CC2)n1`: the Potency in experiment [1] is 44.7 µM (active). The Potency entry in experiment [2] and in experiment [4] was “inactive” in each case. The activation in experiment [3] was -1.86% [at 17.1 µM, percent relative to cAMP agonist control]. The activity change, negative = inhibition in experiment [5] was -28.3% [at 30.8 µM].

In the case of `COC(=O)c1ccc(CNC(=O)/C=C/[C@H]2O[C@@H](n3cc(C)c(=O)[nH]c3=O)C[C@@H]2O)cc1`, the Potency entry in experiment [1], in experiment [2], in experiment [3], in experiment [4] and in experiment [5] was “inactive” in each case.

For `CC(OC(=O)Cc1c[nH]c2ccccc12)C(=O)Nc1ccccc1F` (stereo not given), the Potency result in experiment [1], in experiment [2], in experiment [3], in experiment [4] and in experiment [5] was “inactive” throughout.

With `COc1ccc(OC)c(/C=C2\SC(=S)N(NS(=O)(=O)c3ccccc3)C2=O)c1`, the Potency was 23.9 µM (active) in experiment [1] and 33.8 µM (active) in experiment [4]. Besides, the Potency entry in experiment [2], in experiment [3] and in experiment [5] was “inactive” in each case.

As to `Cc1cccc(Cc2cnc(N3C(=N)SC(c4ccccc4)C3=O)s2)c1` (stereo not given), the Potency entry in experiment [1], in experiment [2], in experiment [3], in experiment [4] and in experiment [5] was “inactive” throughout.

On to `CCOC(=O)c1c(C)[nH]c(CCC(=O)NCc2cccc(OC)c2)c1C`, for which the Potency result in experiment [1], in experiment [2], in experiment [3], in experiment [4] and in experiment [5] was “inactive” in each case.

Regarding `NC(=O)COC(=O)/C=C/c1ccc2ccccc2n1`, the Potency result in experiment [1], in experiment [2], in experiment [3], in experiment [4] and in experiment [5] was “inactive” in each case.

For `CC(=Cc1ccccc1)C=C1SC(=S)N(CCCC(=O)Nc2ccc(C(=O)O)c(O)c2)C1=O`, in experiment [1], the Potency is 37.9 µM (active). Moreover, the Potency entry in experiment [2], in experiment [3], in experiment [4] and in experiment [5] was “inactive” in each case.

For the compound `CC(=O)N(C(C)=O)N1C(=O)c2cccc3c(N4CCOCC4)ccc(c23)C1=O`, the Potency entry in experiment [1], in experiment [2] and in experiment [4] was “inactive” in each case. Moreover, the activation in experiment [3] was 18.1% [at 17.1 µM, percent relative to cAMP agonist control]. Moreover, the activity change, negative = inhibition in experiment [5] was 16.3% [at 30.8 µM].

With `Cc1ccc(C(=O)c2cn(Cc3ccccc3)c3nc(C)ccc3c2=O)cc1`, the Potency entry in experiment [1], in experiment [2], in experiment [3], in experiment [4] and in experiment [5] was “inactive” in each case.

For `COC(=O)c1cc2oc(C)cc2n1Cc1c(C)cc(C)cc1C`, the Potency result in experiment [1], in experiment [2], in experiment [3], in experiment [4] and in experiment [5] was “inactive” each time.

As for `O=C(OC1CCOC1=O)c1ccc(-c2nc3ccccc3s2)s1` (stereo not given), the Potency entry in experiment [1], in experiment [2], in experiment [3] and in experiment [5] was “inactive” throughout. In addition, the outcome in experiment [4] was “inactive [at 12.7 µM]”.

Consider `Cc1cccc(Nc2c([N+](=O)[O-])c(=O)oc3ccccc23)c1`, for which the Potency result in experiment [1], in experiment [2], in experiment [3], in experiment [4] and in experiment [5] was “inactive” throughout.

Take `Cc1ccc(-c2cn3c(n2)sc2cc(C(=O)NCCC4=CCCCC4)ccc23)c(C)c1`: the Potency result in experiment [1], in experiment [2], in experiment [3], in experiment [4] and in experiment [5] was “inactive” each time.

As to `COc1ccc(OC)c(/C=C2\SC(=S)N(NS(=O)(=O)c3ccc(C)cc3)C2=O)c1`, the Potency in experiment [1] is 30.1 µM (active); in experiment [4], 47.8 µM (active). The Potency entry in experiment [2], in experiment [3] and in experiment [5] was “inactive” each time.

As for `Cc1cc(C)c(S(=O)(=O)N2CCCCC2CCNC(=O)C(=O)NCC2CCCO2)c(C)c1` (stereo not given), the Potency entry in experiment [1], in experiment [2] and in experiment [4] was “inactive” throughout. Also, the activation in experiment [3] is 2.27% [at 17.1 µM, percent relative to cAMP agonist control]. The activity change, negative = inhibition in experiment [5] was 6.58% [at 30.8 µM].

In the case of `CCOC(=O)c1ccc(NC(=O)Cn2nc(C)c3nn(-c4ccc(Cl)cc4)c(C)c3c2=O)cc1`, the Potency result in experiment [1], in experiment [2], in experiment [3], in experiment [4] and in experiment [5] was “inactive” each time.

For `O=C(CSc1nnc(-c2cccnc2)n1CCc1ccccc1)NCc1ccccc1`, the Potency entry in experiment [1], in experiment [2] and in experiment [4] was “inactive” throughout. Further, the activation in experiment [3] was 4.59% [at 17.1 µM, percent relative to cAMP agonist control]. Moreover, in experiment [5], the activity change, negative = inhibition is -2.95% [at 30.8 µM].

Regarding `Cc1cc(O)c(C(=O)/C=C/c2cccc([N+](=O)[O-])c2)c(=O)o1`, the Potency in experiment [1] was 33.8 µM (active). Moreover, the Potency entry in experiment [2], in experiment [3], in experiment [4] and in experiment [5] was “inactive” throughout.

With `Cc1ccc(S(=O)(=O)/N=C2\SC(CC(=O)Nc3ccc(F)cc3)C(=O)N2c2ccccc2)cc1` (stereo not given), the Potency result in experiment [1], in experiment [2] and in experiment [4] was “inactive” throughout. Further, the activation in experiment [3] is 3.37% [at 17.1 µM, percent relative to cAMP agonist control]. Also, the activity change, negative = inhibition in experiment [5] is -39.2% [at 30.8 µM].

The values are drawn from PubChem BioAssay (NCATS).
